Bioassay records (PubChem)
Mtb FBA inh: Mtb FBA enzyme inhibitors, primary screen, biochemical, fluorescence, strain H37Rv. purified M. tuberculosis FBA, fluorescence read-out. inhibition, % at 1 µM. 2.3% of 360,000 active. AID 588726, 2011;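 further: 0% = vehicle and 100% = reference inhibitor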
Target sequence (P9WQA3 whole entry, looked up): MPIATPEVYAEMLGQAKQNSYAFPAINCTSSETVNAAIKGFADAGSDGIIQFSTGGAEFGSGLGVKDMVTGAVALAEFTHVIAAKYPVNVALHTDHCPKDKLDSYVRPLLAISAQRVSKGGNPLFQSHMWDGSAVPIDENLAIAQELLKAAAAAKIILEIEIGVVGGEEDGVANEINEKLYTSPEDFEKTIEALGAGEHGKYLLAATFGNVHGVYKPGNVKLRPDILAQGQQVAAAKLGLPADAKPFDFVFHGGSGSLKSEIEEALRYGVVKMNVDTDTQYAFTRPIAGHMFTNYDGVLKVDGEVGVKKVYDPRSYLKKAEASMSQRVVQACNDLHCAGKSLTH
GDH-TPI counter-1: GDH-TPI coupling enzyme inhibitors, primary screen, artefact control for M. tuberculosis FBA inhibitor project, biochemical, absorbance, full deck; GDH-TPI coupled enzyme counterscreen, NADH absorbance; inhibition, % at 4.8 µM; 1.2% of 360,000 active; AID 588335, 2011; in the data active means inhibition above about 30%;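 further: 0% = DMSO wells and 100% = wells lacking the enzyme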
Mtb UGM inh: M. tuberculosis UGM enzyme inhibitors, primary screen, biochemical, fluorescence polarization, single point | AID 504406, 2011 | inhibition, % at 10 µM | 0.06% of 320,000 active | UDP-galactopyranose mutase (Mycobacterium tuberculosis (strain ATCC 25618 / H37Rv)), … | purified UGM, fluorescence polarization probe displacement; in the data active means inhibition above about 10%, passing the limit was not always enough; inconclusive means no clear call, values can overlap the other calls
Rv3671c inh: Rv3671c serine protease inhibitors, primary screen, biochemical, fluorescence polarization, M. tuberculosis H37Rv | P9WHR9 | inhibition, % at 5.96 µM | 0.048% of 320,000 active | AID 2606, 2010; in the data active means inhibition above about 38%;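 further: extracellular domain of Rv3671c used as enzyme; 0% = enzyme with DMSO and 100% = no enzyme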
Mtb FBA inh conf: M. tuberculosis aldolase blockers, biochemical, fluorescence, strain H37Rv, confirmation. AID 651616, 2012. inhibition, % at 1 µM. purified M. tuberculosis FBA, fluorescence read-out. 78% of 5,600 active. shares compounds with Mtb FBA inh;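 further: 0% = vehicle wells and 100% = reference inhibitor wells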
GDH-TPI counter-2: GDH-TPI coupling enzyme inhibitors, artefact control for M. tuberculosis FBA inhibitor project, biochemical, fluorescence, high throughput; AID 652141, 2013; GDH-TPI coupled enzyme counterscreen; 81% of 5,600 active; shares compounds with Mtb FBA inh; inhibition, % at 1 µM; in the data active means inhibition above about 10%
GDH-TPI DR: GDH-TPI coupling enzyme inhibitors, dose response, artefact control for M. tuberculosis FBA inhibitor project, biochemical, fluorescence, IC50. shares compounds with Mtb FBA inh. GDH-TPI coupled enzyme assay, artifact counterscreen. IC50, µM. 79% of 170 active. AID 652145, 2013; call rule not given here
The depositor's hits bear a star; ? = inconclusive; . = not tested or not shown; + = active, no number. Hits are enriched below; roughly 3.5% of the tested compounds scored in any of these assays. Unless noted, no stated cut-off is given here; in the data, active means inhibition above about 27%; inactive means the rest.

SMILES | Mtb FBA inh | GDH-TPI counter-1 | Mtb UGM inh | Rv3671c inh | Mtb FBA inh conf | GDH-TPI counter-2 | others
O=C(c1cc2c(=O)n3ccccc3nc2s1)N1CCN(Cc2ccc3c(c2)OCO3)CC1 | 95.6* | 9.9 | 0.6 | 1.6 | 21.6 | -5.9 | GDH-TPI DR=2.32*
COc1ccc(-c2ccc3c(c2)S(=O)(=O)c2cccc(C(=O)NCCOc4ccccc4)c2C3=O)cc1OC | 51.8* | 11.2 | 8.7 | 0.4 | 38.9* | 29.4*
CC(C)(C)c1ccc(OCC(=O)N/N=C/c2ccc(N3CCOCC3)cc2)cc1 | 27.0* | 22.9 | -0.3 | 13.7 | 62.4* | 42.5*
CC1CCCN(C(=O)c2cc3c(=O)n4ccccc4nc3s2)C1 (configuration not stated) | 59.5* | 19.9 | 1.0 | 5.8 | 49.8* | 29.7*
O=[N+]([O-])c1ccccc1S(=O)(=O)Nc1ccc(-c2ccc(N3CCOCC3)nn2)cc1 | 53.2* | 14.9 | . | 4.3 | + | +
CC[C@]12C(=O)N(C)C[C@H]([C@@H]3C(=O)N(Cc4ccccc4)C(=O)[C@@H]31)N2C(=O)c1ccc(Br)cc1 | 6.0 | -6.8 | . | . | . | .
CC(C)(C)CC(C)(C)Nc1c(-c2ccc(O)cc2)nc2cnccn12 | 59.2* | 15.5 | 3.0 | -7.3 | + | +
CCOC(=O)c1c(NC(=O)Cn2nnc(-c3ccccc3Cl)n2)sc(C)c1C | 109.5* | 9.8 | 0.5 | 3.9 | 0.4 | -5.3
CO[C@H]1/C=C/O[C@@]2(C)Oc3c(C)c(O)c4c(O)c(c(C=NN5CCN(C)CC5)c(O)c4c3C2=O)NC(=O)/C(C)=C\C=C\[C@H](C)[C@H](O)[C@@H](C)[C@@H](O)[C@@H](C)[C@H](OC(C)=O)[C@@H]1C | -7.2 | 13.0 | 4.1 | 4.0 | . | .
C=CCn1c(=O)c(C(=O)Nc2ccccc2O)c(O)c2ccccc21 | 28.9* | 18.3 | 1.7 | 5.8 | 26.5 | 23.7*
CCC(C)(C)NC(=O)c1ccc(Sc2nncn2C)c([N+](=O)[O-])c1 | 2.7 | 15.5 | 2.1 | -6.0 | . | .
O=C([C@H]1O[C@@H](n2ccc(=O)[nH]c2=O)[C@H](O)[C@@H]1O)N1CCSC1 | 3.9 | . | . | . | . | .
O=C(Nc1nnc(-c2ccncc2)s1)C1CCCO1 (configuration not stated) | 81.7* | 25.9 | -0.4 | -1.0 | 15.1 | -5.8 | GDH-TPI DR=2.03*
Cc1cccc(-n2nc(C)c3c(C(=O)O)cc(-c4cccs4)nc32)c1 | 61.7* | 18.1 | 4.3 | 2.0 | 149.2* | 134.7*
CCN(CC(=O)Nc1c(F)cccc1F)C(=O)CCSc1ccc(F)cc1 | -3.1 | -2.8 | -3.5 | 3.4 | . | .
CCCC(=O)Nc1nnc(-c2ccc3c(c2)OCO3)s1 | 37.6* | 6.1 | -1.0 | 1.5 | 114.9* | 102.7*
Cc1cccc(OC(C)C(=O)NC2CCS(=O)(=O)C2)c1C (configuration not stated) | 87.8* | -0.7 | -2.3 | -7.7 | 119.5* | 82.7*
Nc1nc2n(n1)C(c1cccs1)CC(c1ccccc1)N2 (configuration not stated) | 69.0* | 16.1 | -0.6 | 0.2 | 100.5* | 80.8*
Cc1c(OCC(=O)NC2CC(C)(C)NC(C)(C)C2)ccc2c1oc(=O)c1ccccc12 | 63.2* | 17.7 | 0.3 | -5.8 | 49.8* | 58.9*
O=C(NCc1ccccn1)c1cc(-c2ccccc2)nc2ccccc12 | 5.1 | 2.5 | -2.3 | -7.9 | . | .
COc1ccc(CCNC(=O)C(=O)c2cn(CC(=O)N3CCOCC3)c3ccccc23)cc1OC | 27.1* | 12.1 | 0.5 | -0.1 | + | +
Cc1ccc(NC(=O)C2(C)CCN2CCc2ccccc2)cc1 (configuration not stated) | 1.6 | 12.8 | . | . | . | .
CCOC(=O)CCCCCN1C(=O)c2cccc3cccc(c23)C1=O | 28.2* | 19.3 | -2.3 | -9.2 | 113.4* | 66.6*
CC(=O)NC(C)(c1ccccc1)c1nc(-c2csc3ccccc23)cs1 (configuration not stated) | 1.7 | 8.0 | . | . | . | .
COc1ccc(OC)c(-c2cc(C(=O)N/N=C(\C)c3cccnc3)c3ccccc3n2)c1 | -2.3 | 9.3 | 3.4 | . | . | .
SMILES | Mtb FBA inh | GDH-TPI counter-1 | Mtb UGM inh | Rv3671c inh | Mtb FBA inh conf | GDH-TPI counter-2 | others
CCCN(CCC)CCCNC(=O)c1cc2c(=O)n(CC)c3ccccc3c2s1 | 27.3* | 17.0 | 0.7 | 4.7 | + | +
Cc1ccc(CNc2ncnc3ccc(-c4ccc(CO)o4)cc23)o1 | 81.4* | 25.8 | . | . | 8.2 | -1.2
CC(Sc1nnnn1C1CCCC1)C(=O)Nc1cccc(S(=O)(=O)N2CCOCC2)c1 (configuration not stated) | 3.0 | 4.2 | 2.8 | 13.0 | . | .
COc1ccc(N(CC(=O)N/N=C(\C)CCc2ccccc2)S(=O)(=O)c2ccc(C)cc2)cc1 | 2.4 | -6.3 | -1.0 | -2.2 | . | .
Cn1c(CO)nc2cc(N)ccc21 | 2.7 | 11.0 | 3.9 | -12.9 | . | .
CCOC(=O)C1CCCN(S(=O)(=O)c2cc3[nH]c(=O)c(=O)[nH]c3cc2C)C1 (configuration not stated) | 47.5* | 18.8 | -4.5 | 5.4 | 83.3* | 58.2*
Cc1ccn(-c2ccc(NC(=O)c3cccs3)cc2)n1 | -3.4 | 0.4 | 0.5 | 5.8 | . | .
CCOCCCNC(=O)c1ccc2c(c1)ncn2-c1cccc(C)c1 | 1.4 | -3.9 | 3.5 | 5.5 | . | .
COc1cccc(N=Cc2c(O)n(-c3cccc(C)n3)c(=O)c3ccccc23)c1 | 4.3 | 3.6 | -0.8 | 2.4 | . | .
COc1ccc(OC)c(/C=N/NC(=O)CCc2c(C)n[nH]c2C)c1 | 77.8* | 5.4 | -0.9 | 6.5 | 94.9* | 88.8*
CCN(CC)C(=O)Cn1cc(S(=O)(=O)CC(=O)NC2CCCCC2)c2ccccc21 | 32.9* | -10.1 | ? | -5.5 | 98.9* | 83.4*
Cc1ccc(-c2nc(CN3CCCCC3)cc(CN3CCCCC3)c2O)cc1 | 58.7* | 7.6 | -1.7 | 5.6 | 143.6* | 121.8*
CC(C)/C(C=O)=C(/NC1CCCCC1)c1ccccc1 | -1.9 | 1.5 | 1.0 | -3.8 | . | .
CC1(C)CC(=O)c2cc(OCC(=O)NCCN3CCOCC3)ccc2O1 | 34.0* | 2.7 | -1.6 | -4.9 | 56.8* | 39.6*
O=C(NCc1ccccn1)c1cc(-c2ccc(-c3ccccc3)cc2)nc2ccccc12 | 36.9* | 16.3 | 0.3 | -45.3 | 20.2 | 14.7*
CCC1OC2(C)OC(=N)C1(C#N)C(C#N)(C#N)C2c1ccccc1 (configuration not stated) | 56.5* | 0.7 | 3.4 | -1.7 | 18.2 | -1.7 | GDH-TPI DR=3.33*
O=C(c1cccc(NC2=NC3CS(=O)(=O)CC3S2)c1)N1CCN(c2cccc(Cl)c2)CC1 (configuration not stated) | 1.1 | -3.9 | -6.1 | 3.5 | . | .
COc1ccc(C2=Nn3c(nnc3-c3ccccc3F)SC2)cc1OC1CCCC1 | -2.9 | 28.1 | 1.6 | -18.9 | . | .
